Calls of active or inactive are those of the source. The rule behind the calls is not given here.
The compounds below were run against Protein kinase 7 (PK7), Plasmodium falciparum 3D7 (PF3D7_0213400) (UniProt Q7YTF7) (assay: inhibition of Plasmodium PK7 catalytic activity – biochemical, TCAMS antimalarial set, Kinase-Glo luminescence (AID 1159587)). Details: recombinant PfPK7, Kinase-Glo ATP depletion luminescence.
Protein kinase 7 (PK7), Plasmodium falciparum 3D7 (PF3D7_0213400), sequence (Q7YTF7 1-343): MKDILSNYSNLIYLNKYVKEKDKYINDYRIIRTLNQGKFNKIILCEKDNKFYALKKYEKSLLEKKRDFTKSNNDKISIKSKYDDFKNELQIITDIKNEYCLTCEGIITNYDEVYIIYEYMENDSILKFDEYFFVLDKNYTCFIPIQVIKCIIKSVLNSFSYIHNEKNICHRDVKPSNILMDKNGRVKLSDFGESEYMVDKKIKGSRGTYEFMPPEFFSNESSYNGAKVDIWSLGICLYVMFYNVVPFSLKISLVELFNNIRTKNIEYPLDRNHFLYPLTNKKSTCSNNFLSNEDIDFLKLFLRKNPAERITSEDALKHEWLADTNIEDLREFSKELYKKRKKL

| Compound | outcome |
| --- | --- |
| CC(=O)C=C1CC(=O)N(C[C@@H](O)[C@H]2O[C@@H]3OC(C)(C)O[C@@H]3[C@H]2O)c2ccccc2N1 | inactive |
| O=C(Nc1cccc(-c2ccc(-c3nc4ccc(C(F)(F)F)cc4[nH]3)cc2)c1)c1ccoc1 | inactive |
| Cc1cc(C2CCN(CCCCNC(=O)c3ccc(-c4ccc(C#N)cc4)cc3)CC2)c(C)cc1O | inactive |
| CNC(=O)CSc1nnc(-c2ccc(C)cc2)c(-c2ccc(C)cc2)n1 | inactive |
| CCN(CC)CCN(CCN(CC)CC)c1ccc(-c2nc3cc(Cl)c(Cl)cc3[nH]2)cc1 | inactive |
| CN(C)CCOc1ccc(/C(=C(/CCCn2ccnc2)c2ccccc2)c2ccc(O)cc2)cc1 | inactive |
| CC(C)c1ccc(Nc2nc(NCCc3cnc[nH]3)nc(NCc3ccccc3)n2)cc1 | inactive |
| Cc1ccc(Oc2ccc(NC(=O)CNc3ccccc3N3CCCC3=O)cc2)cc1 | inactive |
| CC1(C)N=C(N)N=C(N)N1OCCc1ccccc1 | inactive |
| OC(COCc1ccc(-c2ccccc2)cc1)CN1CCCCC1 (stereo not given) | inactive |
| COc1ccc(-c2csc(NC(=O)CCC(=O)O)n2)cc1OC | inactive |
| CCCC(=O)Nc1ccc(OCCCN(Cc2ccccc2F)c2ccc(C#N)c(C(F)(F)F)c2)cc1 | inactive |
| Cc1cccc2[nH]c(-c3ccc(-c4ccc(CNCc5ccc(CN)cc5)cc4)cc3)nc12 | inactive |
| NC(N)=NC(=O)Nc1ccc(Cl)c(Cl)c1 | inactive |
| COCCNCc1cccc(-c2ccccc2CN(C(=O)c2ccc3c(c2)OCO3)c2ccc(OC)cc2)c1 | inactive |
| FC(F)(F)c1cccnc1N1CCC(Nc2nc3ccc(Cl)cc3[nH]2)CC1 | inactive |
| c1ccc2c(Nc3ccc(Cc4ccc(Nc5c6ccccc6nc6ccccc56)cc4)cc3)c3ccccc3nc2c1 | inactive |
| COc1cc(F)c2nccc([C@@H](O)CN3CC[C@H](NCc4ccc5c(n4)NC(=O)CS5)[C@H](F)C3)c2c1 | inactive |
| COc1ccc(-c2nc(-c3ccc([N+](=O)[O-])cc3)no2)cc1OC | inactive |
| N#Cc1ccc(-c2ccc(C(=O)NCCCCN3CCC(c4ccc5c(c4OCC(N)=O)CCCC5)CC3)cc2)cc1 | inactive |

| Compound | outcome |
| --- | --- |
| CC1CN(CC(O)Cn2c3ccc(Br)cc3c3cc(Br)ccc32)CC(C)O1 (stereo not given) | inactive |
| N#Cc1cccc(C(=O)Nc2cccc(-c3cccc(CN4CCNCC4)c3)c2)c1 | inactive |
| COCCNCc1cccc(C#Cc2cc3ncnc(Nc4ccc(OCc5cccc(F)c5)c(Cl)c4)c3s2)n1 | inactive |
| Cc1cccc(-c2ccc3c(c2)CC(NCc2cccc(-n4ccnc4)c2)C3)c1 (stereo not given) | inactive |
| Nc1nc(N)c2c(ccc3c2ccn3Cc2ccccc2)n1 | inactive |
| COc1ccc(-c2cccc(NC(=O)c3cccc(Cl)c3)c2)cc1CN1CCC(O)CC1 | inactive |
| Cc1cccc2[nH]c(-c3ccc(-c4cccc(CNCc5ccccc5)c4)cc3)nc12 | inactive |
| FC(F)(F)c1ccc2nc(-c3ccc(-c4cccc(CN5CCC(CCN6CCCCC6)CC5)c4)cc3)[nH]c2c1 | inactive |
| CN1CCC(C(=O)Nc2ccc(-c3ccc(-c4nc5ccccc5[nH]4)s3)cc2)CC1 | inactive |
| COc1ccc(Nc2nccc(NCC(O)c3ccc(C(F)(F)F)cc3)n2)cc1 (stereo not given) | inactive |
| CC(C)Cc1cn(-c2nc(-c3nc4ccccc4[nH]3)cs2)c2ccncc12 | inactive |
| CC1=C(C(=O)Nc2cc3cn[nH]c3cc2F)C(c2cccc(O)c2F)CC(=O)N1 (stereo not given) | inactive |
| O=C(Nc1ccccc1)c1ccc(N2CCC(COc3cccc(C(F)(F)F)c3)CC2)nc1 | inactive |
| CN(C)c1nc2cc(-n3cnc4cc(-c5ccc(Cl)cc5)sc4c3=O)ccc2n1CCCN1CCCC1 | inactive |
| O=C(NCC1CCC(C(=O)O)CC1)c1ccc(/C=C/C(=O)N2CCc3ccccc3C2c2ccc3c(c2)OCO3)cc1 (stereo not given) | inactive |
| COc1ccc(CN(C)CCCOc2ccc(NC(=O)C=Cc3ccc(C(C)(C)C)cc3)cc2)cc1OC | inactive |
| CC(C)CCCC(C)NC[C@@H](O)[C@H](Cc1ccccc1)NC(=O)c1cc(N2CCCC2=O)cc(N(c2ccccc2)S(C)(=O)=O)c1 (stereo not given in full) | inactive |
| CC(C)CCNC(=O)C1Cc2c([nH]c3ccc(Br)cc23)C2(CCN(Cc3ccccc3)CC2)N1 (stereo not given) | inactive |
| CN1CCN(c2ccnc3cc4ccccc4cc23)CC1 | inactive |
| Cc1noc(C)c1-c1cccc(CNCc2cccc(-c3ccc(-c4nc5ccccc5[nH]4)s3)c2)c1 | inactive |
